High-throughput results: PubChem, Fisher Drug Discovery Resource Center
Shown is part of a subset that was picked to be rich in hits.
mcGAS RapidFire – inhibitors of Mus musculus cyclic GMP-AMP synthase, initial high-throughput assay, cell-free, RapidFire MS | inhibition, % at 12.5 µM | AID 1259397, 2018 | recombinant mouse cGAS, cGAMP by RapidFire MS | Q8C6L5 | 0.18% of 130,000 active;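 active = inhibition of cGAS enzyme activity at or above 60%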;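 also: enzyme stimulated by 45 bp dsDNA with ATP and GTP substrates; cGAMP share of summed cGAMP plus half ATP and half GTP signals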
Target sequence (Q8C6L5 whole entry, looked up): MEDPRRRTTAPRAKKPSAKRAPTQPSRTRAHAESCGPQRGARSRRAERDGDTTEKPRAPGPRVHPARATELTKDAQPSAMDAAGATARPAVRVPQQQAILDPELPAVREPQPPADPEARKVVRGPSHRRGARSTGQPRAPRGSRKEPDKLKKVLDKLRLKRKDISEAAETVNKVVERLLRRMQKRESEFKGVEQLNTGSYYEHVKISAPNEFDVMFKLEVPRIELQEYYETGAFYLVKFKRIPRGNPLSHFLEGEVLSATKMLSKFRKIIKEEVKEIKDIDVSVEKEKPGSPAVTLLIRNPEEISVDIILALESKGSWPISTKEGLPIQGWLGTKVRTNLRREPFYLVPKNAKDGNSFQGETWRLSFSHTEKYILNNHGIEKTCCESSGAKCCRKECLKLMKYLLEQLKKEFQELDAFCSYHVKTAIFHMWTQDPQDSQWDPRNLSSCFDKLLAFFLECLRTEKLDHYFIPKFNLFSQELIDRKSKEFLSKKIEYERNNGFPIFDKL
Starred values were filed as active, the others as inactive; ! = not active in a repeat.

What do the screens show for `O=c1c(O[C@@H]2O[C@H](CO)[C@@H](O)[C@H](O)[C@H]2O)c(-c2ccc(O)c(O)c2)oc2cc(O)cc(O)c12`?
mcGAS RapidFire: 11

Results for CC(C)n1c(CCC(=O)O)ccc1-c1ccc(Cl)cc1 ?
mcGAS RapidFire: 0

What do the screens show for `CC(O)[C@@H](NC(=O)C1(c2ccccc2)CCN(C(=O)OC(C)(C)C)CC1)C(=O)O` (stereo partly drawn)?
mcGAS RapidFire: -12

Results for COc1ccc(C2=C(C)N([O-])C(C)(C)[N+]2=O)cc1 ?
mcGAS RapidFire: -7

What do the screens show for `CCOC(=O)Cn1nc(C)c(C)c(C#N)c1=O`?
mcGAS RapidFire: -7

What do the screens show for `CC1Sc2ccc(-c3ccco3)cc2N(Cc2ccc(Cl)cc2)C1=O` (stereo not drawn)?
mcGAS RapidFire: 66*

How did CCn1c(C)cc(O)c(C(c2cccs2)N2CCC(C)CC2)c1=O (stereo not drawn) do in these assays?
mcGAS RapidFire: -6

Results for COCCn1c(=O)c2c(nc3n(-c4cc(OC)ccc4OC)c(C)cn23)n(C)c1=O ?
mcGAS RapidFire: -6

Results for CC(C)(C)c1ccc(C(=O)Nc2ccc(-c3noc(-c4ccc([N+](=O)[O-])cc4Cl)n3)cc2)cc1 ?
mcGAS RapidFire: -10

Results for CCOC(=O)C1(C)CCCN1C(=O)c1ccnc(Cl)c1 (stereo not drawn) ?
mcGAS RapidFire: -3

How did Nc1c(C=C2C=CC(=O)C=C2)c(=O)nc2sc(-c3ccccc3)nn12 do in these assays?
mcGAS RapidFire: 51

What do the screens show for `COc1cccc(CNC2CCN(c3ccc(C(=O)Nc4ccccc4)cn3)C2)c1` (stereo not drawn)?
mcGAS RapidFire: -3

Results for Cc1nc2ccc(C(=O)N3[C@@H]4CC[C@H]3CNC(=O)C4)cc2nc1C ?
mcGAS RapidFire: -7

Results for CC(=O)Nc1ccc(CN2c3ccccc3N3CCCC32)cc1 (stereo not drawn) ?
mcGAS RapidFire: -17

How did COc1ccc(S(=O)(=O)N2CCN(C(=O)c3ccc(-c4nnco4)cc3)CC2)cc1OC do in these assays?
mcGAS RapidFire: -1

Results for CCC(=O)C(C#N)c1nnc(-c2ccccc2)s1 (stereo not drawn) ?
mcGAS RapidFire: 95*

How did CC(=NCCc1ccccc1)c1c(C(F)(F)F)[nH]n(-c2nc3ccccc3s2)c1=O do in these assays?
mcGAS RapidFire: 6

How did O=C1NC(=S)SC1=Cc1cccnc1 do in these assays?
mcGAS RapidFire: 19

What do the screens show for `CN(C)c1ccc(NC(=O)CC2CC3CCC2C3)nc1` (stereo not drawn)?
mcGAS RapidFire: -11

What do the screens show for `O=S(=O)(O)c1cc(N=C=S)ccc1/C=C/c1ccc(N=C=S)cc1S(=O)(=O)O`?
mcGAS RapidFire: 98*

How did O=C(NN=C1CCCCC1)c1ccccc1Cl do in these assays?
mcGAS RapidFire: -11

Results for O=c1c(O[C@@H]2O[C@H](CO)[C@H](O)[C@H](O)[C@H]2O)c(-c2ccc(O)c(O)c2)oc2cc(O)cc(O)c12 ?
mcGAS RapidFire: 10

How did Cc1ncn(Cc2nc(-c3cccc(Oc4ccccc4)c3)oc2C)n1 do in these assays?
mcGAS RapidFire: -17

What do the screens show for `CC1CCCN(C(=O)c2ccc(Br)o2)C1` (stereo not drawn)?
mcGAS RapidFire: 54

Results for CC(C)c1cc(-c2nn3c(C4COc5ccccc5O4)nnc3s2)n[nH]1 (stereo not drawn) ?
mcGAS RapidFire: 70*

What do the screens show for `CC12C=CC(C)(O1)C1C(=O)N(c3ccc(F)cc3)C(=O)C12` (stereo not drawn)?
mcGAS RapidFire: -5

How did CCn1c(C)cc(O)c(C(c2cccs2)N2CCCCC2)c1=O (stereo not drawn) do in these assays?
mcGAS RapidFire: 63*

What do the screens show for `S=c1[nH]nc(-c2ccccc2Cl)o1`?
mcGAS RapidFire: -5

What do the screens show for `Cc1ccc2nc(C)c(NC(=O)c3ccc(Cl)nc3)c(=O)n2c1`?
mcGAS RapidFire: -9

What do the screens show for `CCCCn1nc(NC(=O)C(C)C)c2cc3cc(OC)ccc3nc21`?
mcGAS RapidFire: 1

What do the screens show for `COc1ccc(OC)c(C(=O)c2ccc(C(=O)N3CCCC(Nc4ccccc4)C3)cc2)c1` (stereo not drawn)?
mcGAS RapidFire: -6

Results for Cc1ccccc1CN1C(=O)C(C)Sc2ccccc21 (stereo not drawn) ?
mcGAS RapidFire: 24

How did Cc1cccn2c(=O)nc(SCc3cccc(Cl)c3)nc12 do in these assays?
mcGAS RapidFire: -4

What do the screens show for `CC1Sc2ccc(-c3ccco3)cc2N(Cc2ccccc2Cl)C1=O` (stereo not drawn)?
mcGAS RapidFire: 69*

How did Cc1nnc(NC(=O)c2ccc(S(=O)(=O)Nc3cccc(C(F)(F)F)c3)o2)s1 do in these assays?
mcGAS RapidFire: 76*

Results for N#Cc1ccccc1NC(=O)C1=COCCO1 ?
mcGAS RapidFire: -8

Results for COC(=O)c1ccc(Cn2nc(C)c3cnn(-c4ccc(C)cc4C)c3c2=O)o1 ?
mcGAS RapidFire: -5

Results for O=C(O)CNC(=O)CN1C(=O)CSC1=S ?
mcGAS RapidFire: 13

How did O=C(N/N=C\C=C\c1ccccc1)Nc1cccc2nsnc12 do in these assays?
mcGAS RapidFire: 3

How did COC(=O)C1CCN(c2nc(C)cc(C)n2)CC1 do in these assays?
mcGAS RapidFire: -8

How did O=C1/C(=C\c2cccnc2)CSc2ccc(Br)cc21 do in these assays?
mcGAS RapidFire: 6

What do the screens show for `Cc1ccc(NS(=O)(=O)c2c(C)c(C)c(C)c(C)c2C)c(C)c1O`?
mcGAS RapidFire: -2

How did Cc1ccc(-c2cnc(CCC(=O)N3CCc4ccccc4C3)o2)cc1C do in these assays?
mcGAS RapidFire: 78*

How did COc1ccnc(Oc2ccc(Cl)c3ccccc23)n1 do in these assays?
mcGAS RapidFire: -17

How did CSc1nnc(SCc2nnc(-c3ccccc3)o2)s1 do in these assays?
mcGAS RapidFire: 7

What do the screens show for `O=S1(=O)c2cccc3cccc(c23)N1Cc1cccc2ccccc12`?
mcGAS RapidFire: -11

What do the screens show for `CCc1noc(CSC(C)c2cccs2)n1` (stereo not drawn)?
mcGAS RapidFire: -11

How did CSCCC(NC(N)=O)C(=O)NCc1cccc(N2CCOC2=O)c1 (stereo not drawn) do in these assays?
mcGAS RapidFire: -5

What do the screens show for `c1ccc2c(c1)OCC(c1nn3c(CN4CCCCCC4)nnc3s1)O2` (stereo not drawn)?
mcGAS RapidFire: 70*

Results for O=C(O)C1CSC(c2cc(Br)ccc2O)N1 (stereo not drawn) ?
mcGAS RapidFire: -2

Results for Clc1ccc(Oc2ccnc3cc(Cl)ccc23)cc1 ?
mcGAS RapidFire: -4

How did CC1c2cccn2CCN1C(=O)CN(CC1CCCO1)C(=O)OC(C)(C)C (stereo not drawn) do in these assays?
mcGAS RapidFire: 0

What do the screens show for `COc1ccccc1CCC(=O)N1CCC(O)(CN(C)C)C1` (stereo not drawn)?
mcGAS RapidFire: -17

Results for Cc1ccc(-c2cc(C(=O)Nc3cnn(C45CC6CC(CC(C6)C4)C5)c3)no2)cc1 ?
mcGAS RapidFire: 6

Results for Oc1ccc2ccccc2c1SSc1c(O)ccc2ccccc12 ?
mcGAS RapidFire: 66*

Results for O=c1cc(-c2cc(O)c(O)c(O)c2)oc2cc(O)cc(O)c12 ?
mcGAS RapidFire: 3

Results for COc1ccc(-c2ccc(C(=O)N3CCCC3)o2)c2cccnc12 ?
mcGAS RapidFire: 86*

Results for O=C(c1ccc(N2CC(O)C2)nc1)N1CCCN(c2ncccn2)CC1 ?
mcGAS RapidFire: 80*
